# Test results as given in PubChem BioAssay (NCATS).
# Values joined by “and” are separate entries in the source; they are usually repeats but may differ in a detail not shown here. Equal values may be shown once. Results filed as inconclusive are left out. Active and inactive are the calls of the source. Unless noted, calls come from the whole dose curve; as a rule, active = well fitted curve in the direction sought with a large enough effect; inconclusive = small, poorly fitted or top-dose-only effect, or another doubt; inactive = no such curve, though single readings can be large; an effect the other way counts as inactive or inconclusive.
# How the values were obtained:
# [1] = Drug repurposing screens with cells derived from glioblastoma tumor samples (AID 1345199); conditions: GBM patient neurospheres viability, ATP luminescence, 48 h; note: nearly all actives have a fitted effect of over 40% in size; note: potency is the fitted concentration of half-maximal effect; for activity, negative = cell killing: % is set by controls: 0 for no effect and ±100 for the full control effect
# In short: (§1)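 Primary testing used CD133+ neurospheres from four GBM patients, seven concentrations, 48 h exposure and ATP-based viability; confirmation added three slower-growing patient lines.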
# [2] = system: astro; experiment: as above; conditions: viability, ATP luminescence, 48 h; series mostly up to 45.9 µM
# In short: as §1
# [3] = biological target: Nuclear receptor subfamily 1 group I member 2 (Rattus norvegicus) (UniProt Q9R1A7); experiment: qHTS assay for small molecule activators of the rat pregnane X receptor (rPXR) signaling pathway (AID 651751; call rule not given here; note: 0% is about no effect); conditions: rPXR reporter cells, luciferase (One-Glo), 24 h
# [4] = qHTS assay for small molecule activators of the human pregnane X receptor (PXR) signaling pathway (AID 720659; call rule not given here; note: 0% is about no effect); conditions: DPX-2 HepG2 CYP3A4-luciferase, 24 h; series mostly up to 92.3 µM
# [5] = qHTS assay to identify inhibitors of the type 1 interferon - major histocompatibility complex class I in skeletal muscle: Counter screen cell viability and HiBit confirmation (AID 1347412); conditions: iHSKM muscle cells + IFN-b, HiBiT or CellTiter-Glo, 24 h; Potency: HiBiT; Viability, at 45.9 µM (top of the series); note: % is set by controls: 0 for no effect and ±100 for the full control effect; nearly all actives have a fitted effect of over 60% in size
# In short: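 CRISPR HLA-B*08:01-HiBit immortalized human myoblasts (C25cl48) stimulated with 4 ng/ml IFN-beta and compounds (12-point 1:3, top 46 uM final) for 24 h at 37 C. Duplicate plates read by HiBit lytic luminescence or CellTiter Glo ATP.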
# [6] = at 20 µM (top of the series), tumour line C
# [7] = at 21.2 µM (top of the series), tumour line B
# [8] = at 21.2 µM (top of the series), tumour line D
# [9] = at 45.9 µM (top of the series), tumour line B
# [10] = at 45.9 µM (top of the series), tumour line D
# [11] = at 46.1 µM (top of the series), tumour line C
# Sequence of Nuclear receptor subfamily 1 group I member 2 (Rattus norvegicus) (Q9R1A7 whole entry, looked up): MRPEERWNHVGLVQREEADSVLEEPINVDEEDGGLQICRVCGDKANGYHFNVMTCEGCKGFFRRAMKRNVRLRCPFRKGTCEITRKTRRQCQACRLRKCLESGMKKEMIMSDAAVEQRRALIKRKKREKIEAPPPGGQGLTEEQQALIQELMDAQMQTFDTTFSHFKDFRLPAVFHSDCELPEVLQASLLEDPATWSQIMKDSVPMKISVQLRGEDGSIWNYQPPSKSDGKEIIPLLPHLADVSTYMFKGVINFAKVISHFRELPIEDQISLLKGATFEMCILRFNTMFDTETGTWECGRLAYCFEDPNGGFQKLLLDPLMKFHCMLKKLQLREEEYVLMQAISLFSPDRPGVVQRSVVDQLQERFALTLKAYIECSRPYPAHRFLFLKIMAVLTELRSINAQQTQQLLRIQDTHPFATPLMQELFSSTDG
compound,measurement,setting,value
CCNC1(c2cccs2)CCCCC1=O (stereo unspecified),"activity, negative = cell killing",[1]; [6],-10.7% (inactive)
same,"activity, negative = cell killing",[1]; [7],2.65% (inactive)
same,"activity, negative = cell killing",[1]; [8],-6.43% (inactive)
same,Potency,[2],inactive
S=C=S,"activity, negative = cell killing",[1]; [9],-6.17% (inactive)
same,"activity, negative = cell killing",[1]; [10],-16.5% (inactive)
same,"activity, negative = cell killing",[1]; [11],-10.7% (inactive)
same,Potency,[2],inactive
same,max response,[3],-0.686% (inactive)
same,outcome,[4],inactive
[O]=[Cr](=[O])([OH])[O][Cr](=[O])(=[O])[OH],"activity, negative = cell killing",[1]; [10],-3.21% (inactive)
same,"activity, negative = cell killing",[1]; [11],-22.8% (inactive) and -5.59% (inactive)
same,Potency,[2],inactive
O=C1CCCCC1CN1CCCCC1 (stereo unspecified),"activity, negative = cell killing",[1]; [9],-12.3% (inactive)
same,"activity, negative = cell killing",[1]; [10],4.04% (inactive)
same,"activity, negative = cell killing",[1]; [11],-15.7% (inactive)
same,Potency,[2],inactive
COCC(C)N(C(=O)CCl)c1c(C)csc1C (stereo unspecified),"activity, negative = cell killing",[1]; [9],-13.4% (inactive)
same,"activity, negative = cell killing",[1]; [10],-11.3% (inactive)
same,"activity, negative = cell killing",[1]; [11],-13.3% (inactive)
same,Potency,[2],inactive
same,max response,[3],2.96% (inactive)
Clc1ccc(C(Cn2ccnc2)OCc2csc3c(Cl)cccc23)c(Cl)c1 (stereo unspecified),Potency,[2],inactive
O=[N+]([O-])c1cc(I)c(O)c(I)c1,"activity, negative = cell killing",[1]; [11],-4.29% (inactive)
same,Potency,[1]; tumour line A,25.1 µM (active)
same,Potency,[1]; tumour line D,22.4 µM (active)
same,Potency,[2],35.5 µM (active)
C[C@]12CCC(=O)C=C1C=C[C@@H]1[C@@H]2CC[C@@]2(C)[C@H]1CC[C@@]2(O)CCC(=O)O,"activity, negative = cell killing",[1]; [6],15.7% (inactive)
same,"activity, negative = cell killing",[1]; [7],-2.69% (inactive)
same,"activity, negative = cell killing",[1]; [8],-8.65% (inactive)
same,Potency,[2],inactive
C/C(=C\c1csc(C)n1)[C@@H]1C[C@@H]2O[C@]2(C)CCC[C@H](C)[C@H](O)[C@@H](C)C(=O)C(C)(C)[C@@H](O)CC(=O)O1,"activity, negative = cell killing",[1]; [9],-25.2% (inactive)
same,"activity, negative = cell killing",[1]; [10],-19.9% (inactive)
same,Potency,[5],inactive
OC(c1ccccc1)(c1ccccc1)C1CN2CCC1CC2 (stereo unspecified),"activity, negative = cell killing",[1]; [9],-13.1% (inactive)
same,Potency,[1]; tumour line A,12.6 µM (active)
same,Potency,[2],inactive
CCC/C=C/C=C/C(=O)O[C@H]1/C(=C/C(=O)OC)C[C@H]2C[C@H]([C@@H](C)O)OC(=O)C[C@H](O)C[C@@H]3C[C@H](OC(C)=O)C(C)(C)[C@](O)(C[C@@H]4C/C(=C/C(=O)OC)C[C@H](/C=C/C(C)(C)[C@]1(O)O2)O4)O3,"activity, negative = cell killing",[1]; [9],-7.48% (inactive)
same,"activity, negative = cell killing",[1]; [10],-24.1% (inactive)
same,Potency,[2],inactive
O=C1CCO1,"activity, negative = cell killing",[1]; [9],-1.82% (inactive)
same,"activity, negative = cell killing",[1]; [10],6.37% (inactive)
same,"activity, negative = cell killing",[1]; [11],-10.3% (inactive)
same,Potency,[2],inactive
same,max response,[3],-3.35% (inactive)
same,outcome,[4],inactive
